# Assay results: ChEMBL document CHEMBL3433997, “St. Jude Leishmania screening dataset” (2016)
# Key:
# Assay type in all cases: functional
# [1] = biological target: Solute carrier family 2, facilitated glucose transporter member 1 (Homo sapiens) (UniProt P11166); assay: ST_JUDE_LEISH: Cytotoxicity at 2uM final concentration against transgenic Leishmania Mexicana promastigotes LmGLUT1 that are glucose transport deficient and complemented with the human glucose transporter GLUT1. Activity is measured by DNA content using SYBR green in vitro
# Solute carrier family 2, facilitated glucose transporter member 1 (Homo sapiens), sequence (P11166 whole entry): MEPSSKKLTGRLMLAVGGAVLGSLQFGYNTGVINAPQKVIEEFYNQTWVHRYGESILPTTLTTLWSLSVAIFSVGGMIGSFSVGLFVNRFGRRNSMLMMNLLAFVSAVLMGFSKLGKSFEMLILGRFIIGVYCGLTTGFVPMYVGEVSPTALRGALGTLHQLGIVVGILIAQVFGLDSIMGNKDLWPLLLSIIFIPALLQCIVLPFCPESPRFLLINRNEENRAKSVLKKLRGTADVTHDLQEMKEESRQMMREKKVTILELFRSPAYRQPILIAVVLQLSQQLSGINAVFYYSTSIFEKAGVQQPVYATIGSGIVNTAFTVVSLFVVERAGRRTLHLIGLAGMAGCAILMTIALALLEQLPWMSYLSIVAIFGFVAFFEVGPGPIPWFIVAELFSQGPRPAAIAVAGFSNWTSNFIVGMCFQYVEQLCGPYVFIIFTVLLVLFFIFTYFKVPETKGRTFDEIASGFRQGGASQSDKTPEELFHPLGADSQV
# [2] = biological target: Hexose transporter 1 (Plasmodium falciparum) (UniProt O97467); assay: ST_JUDE_LEISH: Cytotoxicity at 2uM final concentration against transgenic Leishmania Mexicana promastigotes LmPfHT that are glucose transport deficient and complemented with the Plasmodium falciparum hexose transporter. Activity is measured by DNA content using SYBR green in vitro
# [3] = biological target: Glucose transporter (Leishmania mexicana) (UniProt O61059); assay: ST_JUDE_LEISH: Cytotoxicity at 2uM final concentration against transgenic Leishmania Mexicana promastigotes LmGT2 that are glucose transport deficient and complemented with the L. Mexicana glucose transporter 2. Activity is measured by DNA content using SYBR green in vitro
Structure (SMILES),inhibition [1] [%],inhibition [2] [%],inhibition [3] [%]
COc1ccc(Nc2nc(NC3CCN(C)CC3)cc(-c3ccc(OC)cc3)n2)cc1,2.07,2.61,2.87
Cc1cccc2nc(-c3ccc(-c4cccc(CNCCCNS(C)(=O)=O)c4)cc3)[nH]c12,0.32,0.24,-0.36
NC(=O)c1cccc(C(=O)Nc2cccc(-c3cccc(-c4nc5cc(C(F)(F)F)ccc5[nH]4)c3)c2)c1,-0.51,0.13,0.83
COc1ccc2nccc([C@@H](O)CN3CCC(NC(=O)c4ccc(Cl)c([N+](=O)[O-])c4)CC3)c2c1,13.3,8.44,0
O=C(/C=C/c1ccc(Cl)c(Cl)c1)NCCCCCN1CCC(NC(=O)c2ccc(F)c(F)c2)CC1,3.18,5.17,6.18
CC(C)C[C@H](Nc1ccnc(NCC2CCCCC2)n1)C(=O)NCCc1ccccc1,3.1,0.57,0.72
O=C(Nc1ccc(Cl)c(Cl)c1)N1CCC(NCc2cccc([N+](=O)[O-])c2)CC1,4.54,1.1,3.26
N=C(N)NC(=O)Nc1cc(Br)c(Cl)c(C(F)(F)F)c1,4.79,3.32,0.66
CN1CC=C(c2csc3ccc(NC(=O)Nc4ccc(-c5ccncc5)c5ccccc45)cc23)CC1,3.83,3.39,-1.21
Fc1ccc2[nH]c(-c3cccc(-c4ccc(CN5CCN(c6ccncc6)CC5)cc4)c3)nc2c1,0.76,1.36,0.8
Cc1ccc(C(NC(=O)C2CCCCC2)c2ccc3cccnc3c2O)cc1 (stereo not drawn),0.75,1.7,0.54
c1ccc(CCNc2ncnc3c2[nH]c2ccccc23)cc1,3.67,11.6,3.69
COCCOc1ccc(Nc2nccc(-c3c(-c4cccc(NC(=O)c5c(F)cccc5F)c4)nn4ccccc34)n2)cc1Cl,13.5,11.1,2.52
CC(C)Sc1nc2c(c(=O)n1CCc1ccccc1)C1(CCCC1)Cc1ccccc1-2,1.78,2.51,2.88
Cn1ccnc1CNC(=O)c1ccc(-c2cccc(-c3nc4cc(C(F)(F)F)ccc4[nH]3)c2)cc1,1.73,0.7,0.2
CC(C)N(CC(=O)c1ccc(O)c(C(=O)O)c1)Cc1ccccc1,3.53,3.51,1.67
